Values joined by “and” are separate entries in the source; they are usually repeats but may differ in a detail not shown here. Identical values can stand only once. A number with no mark means an inactive call. Inconclusive results are not listed. A call without a number means that no potency is given here. Active and inactive are the calls of the source. Unless noted, calls come from the whole dose curve; as a rule, active = well fitted curve in the direction sought with a large enough effect in the repeat runs; inconclusive = weak or mixed curves; inactive = no such curve, though single readings can be large; an effect the other way counts as inactive or inconclusive.
Columns and labels:
[1] = qHTS assay to identify small molecule agonists of the estrogen receptor alpha (ER-alpha) signaling pathway in the presence of an antagonist - cell viability counter screen (AID 1259386);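 note: cells exposed to compounds for 22 h at 37 °C before the viability read; nearly all actives have a fitted effect of over 30% in size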; note: potency is the fitted concentration of half-maximal effect
Procedure, shortened: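 Steps: 5-day stripped-FBS culture; seed and incubate 24hr; add ICI-182,780 (10.0nM final); pin 15-point compound titration; incubate 22hr at 37C; add CellTiter-Fluor at 21hr; read fluorescence.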

[2] = molecular target: Progesterone receptor (Homo sapiens) (UniProt P06401); assay: qHTS assay to identify small molecule agonists of the progesterone receptor (PR) signaling pathway (AID 1346784; calls by dose curve; note: nearly all actives have a fitted effect of over 30% in size)
Progesterone receptor (Homo sapiens), sequence (P06401 whole entry, looked up): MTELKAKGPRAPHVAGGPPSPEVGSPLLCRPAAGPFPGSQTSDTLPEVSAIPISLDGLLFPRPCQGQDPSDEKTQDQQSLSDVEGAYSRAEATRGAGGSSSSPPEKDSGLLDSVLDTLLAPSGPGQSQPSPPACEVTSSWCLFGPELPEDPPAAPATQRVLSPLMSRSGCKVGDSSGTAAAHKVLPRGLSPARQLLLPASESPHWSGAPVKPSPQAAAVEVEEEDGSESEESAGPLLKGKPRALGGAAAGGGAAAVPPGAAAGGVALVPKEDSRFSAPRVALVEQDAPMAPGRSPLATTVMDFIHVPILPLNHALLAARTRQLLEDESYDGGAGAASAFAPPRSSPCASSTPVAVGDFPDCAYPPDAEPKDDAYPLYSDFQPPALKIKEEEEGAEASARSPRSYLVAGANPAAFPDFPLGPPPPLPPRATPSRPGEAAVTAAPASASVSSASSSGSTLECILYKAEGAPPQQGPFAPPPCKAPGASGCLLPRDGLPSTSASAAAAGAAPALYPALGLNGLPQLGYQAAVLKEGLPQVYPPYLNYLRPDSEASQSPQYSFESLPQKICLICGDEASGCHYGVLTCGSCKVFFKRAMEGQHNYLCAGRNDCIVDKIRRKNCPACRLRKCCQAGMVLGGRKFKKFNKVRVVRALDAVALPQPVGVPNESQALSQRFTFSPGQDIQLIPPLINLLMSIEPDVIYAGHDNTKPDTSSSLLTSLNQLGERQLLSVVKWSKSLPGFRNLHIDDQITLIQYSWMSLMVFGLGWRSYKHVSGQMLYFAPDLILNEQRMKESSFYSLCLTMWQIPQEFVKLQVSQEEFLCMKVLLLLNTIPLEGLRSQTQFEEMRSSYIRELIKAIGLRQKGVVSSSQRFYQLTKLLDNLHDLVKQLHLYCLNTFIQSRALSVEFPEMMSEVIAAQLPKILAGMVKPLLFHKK
Procedure, shortened: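 HEK 293T PR-UAS-bla reporter cells, 2% charcoal-stripped FBS; 6 hr settle at 37C/5% CO2, compound (DMSO) 16 hr, LiveBLAzer B/G FRET substrate 2 hr RT, fluorescence intensity read.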

[3] = qHTS assay to identify small molecule antagonists of the progesterone receptor (PR) signaling pathway - cell viability counter screen (AID 1346798); note: nearly all actives have a fitted effect of over 50% in size; note: potency is the fitted concentration of half-maximal effect
Procedure, shortened: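 Luminescence readout (CellTiter-Glo, 30 min, RT) of viability in PR-UAS-bla HEK293T cells exposed to compound and R5020 agonist for 16 hr at 37C, 5% CO2; run in the same wells as the beta-lactamase reporter read.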

[4] = qHTS assay to identify small molecule agonists of the TGF-beta/Smad signaling pathway - cell viability counter screen (AID 1346829); note: top concentration of the series differs between compounds; nearly all actives have a fitted effect of over 45% in size
Procedure, shortened: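 After overnight seating at 37 C and 5% CO2, reporter cells got compounds for 5 hr and FRET substrate for 2 hr; cell viability then came from CellTiter-Glo luminescence.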

[5] = qHTS assay to identify small molecule agonists of the TGF-beta/Smad signaling pathway (AID 1346859; active = well fitted activation curve with a large enough effect in the signal ratio in the repeat runs, not every such curve was filed as active; the % refers to the signal ratio; note: series mostly up to about 77 µM)
Procedure, shortened: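 Read-out: fluorescence at 460 and 530 nm (405 nm excitation) after a 2 hr room-temperature incubation with beta-lactamase FRET substrate. SBE-bla HEK 293T cells had been treated with test compounds for 5 hr at 37 C.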

[6] = Caspase-3/7 induction in HepG2 cells by small molecules, qHTS assay (AID 1346978); note: nearly all actives have a fitted effect of over 15% in size
Procedure, shortened: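 Wild-type HepG2 cells, 2,000/well, settled 5 hr at 37 C and 5% CO2, then compound-treated for 17 hr; caspase-3/7 activity read by luminescent Caspase-Glo 3/7 after 30 min at room temperature.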

[7] = Caspase-3/7 induction in CHO-K1 cells by small molecules, qHTS cell viability counter screen (AID 1346979); note: nearly all actives have a fitted effect of over 35% in size; note: potency is the fitted concentration of half-maximal effect
Procedure, shortened: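 CHO-K1 wt, 1,500 cells/well; 5hr pre-incubation 37C/5% CO2; compound pin transfer (DMSO); 16hr exposure; CellTiter-Fluor added, 1hr, fluorescence read.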

[8] = Caspase-3/7 induction in CHO-K1 cells by small molecules, qHTS assay (AID 1346980); note: nearly all actives have a fitted effect of over 15% in size
Procedure, shortened: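 Wild-type CHO-K1 cells exposed to compounds for 17hr at 37 C, 5% CO2. Caspase-3/7 activity then measured by Caspase-Glo 3/7 luminescence after 30min at room temperature.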

[9] = Caspase-3/7 induction in HepG2 cells by small molecules, qHTS cell viability counter screen (AID 1346981); note: nearly all actives have a fitted effect of over 30% in size; note: potency is the fitted concentration of half-maximal effect
Procedure, shortened: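 The parent HepG2 line is plated at 2,000 cells per well and rested 5 hr before compound pinning from DMSO stocks. Following a 16-hr treatment at 37 C, a fluorogenic live-cell substrate (CellTiter-Fluor) reports viability after 1 hr.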

[10] = molecular target: Nuclear receptor subfamily 1 group I member 2 (Homo sapiens) (UniProt O75469); assay: Human pregnane X receptor (PXR) small molecule agonists, qHTS assay (AID 1346982); note: nearly all actives have a fitted effect of over 35% in size; note: potency is the fitted concentration of half-maximal effect
Nuclear receptor subfamily 1 group I member 2 (Homo sapiens), sequence (O75469 whole entry, looked up): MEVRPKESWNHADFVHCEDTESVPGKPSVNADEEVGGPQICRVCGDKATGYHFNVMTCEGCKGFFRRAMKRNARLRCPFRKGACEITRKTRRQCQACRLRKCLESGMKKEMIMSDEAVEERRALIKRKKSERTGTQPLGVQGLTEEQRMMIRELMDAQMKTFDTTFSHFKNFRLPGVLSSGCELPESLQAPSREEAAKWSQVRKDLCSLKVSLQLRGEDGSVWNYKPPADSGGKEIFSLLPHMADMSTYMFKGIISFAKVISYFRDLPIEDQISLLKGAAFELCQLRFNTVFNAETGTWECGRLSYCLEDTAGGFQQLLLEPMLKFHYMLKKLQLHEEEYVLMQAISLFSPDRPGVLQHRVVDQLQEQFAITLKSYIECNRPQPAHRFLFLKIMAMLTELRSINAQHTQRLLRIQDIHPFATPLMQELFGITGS
Procedure, shortened: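 After plating in 5% charcoal-stripped FBS and a 5 hr rest, PXR-Luc HepG2 cells received compounds in DMSO. Following 24 hr at 37 C, ONE-Glo was added and light output read.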

[11] = molecular target: Acetylcholinesterase (Homo sapiens) (UniProt P22303); assay: Acetylcholinesterase (AChE) small molecule antagonists: colormetric cell-based qHTS assay (AID 1347395; calls by dose curve; note: nearly all actives have a fitted effect of over 30% in size; note: potency is the fitted concentration of half-maximal effect)
Acetylcholinesterase (Homo sapiens), sequence (P22303 whole entry, looked up): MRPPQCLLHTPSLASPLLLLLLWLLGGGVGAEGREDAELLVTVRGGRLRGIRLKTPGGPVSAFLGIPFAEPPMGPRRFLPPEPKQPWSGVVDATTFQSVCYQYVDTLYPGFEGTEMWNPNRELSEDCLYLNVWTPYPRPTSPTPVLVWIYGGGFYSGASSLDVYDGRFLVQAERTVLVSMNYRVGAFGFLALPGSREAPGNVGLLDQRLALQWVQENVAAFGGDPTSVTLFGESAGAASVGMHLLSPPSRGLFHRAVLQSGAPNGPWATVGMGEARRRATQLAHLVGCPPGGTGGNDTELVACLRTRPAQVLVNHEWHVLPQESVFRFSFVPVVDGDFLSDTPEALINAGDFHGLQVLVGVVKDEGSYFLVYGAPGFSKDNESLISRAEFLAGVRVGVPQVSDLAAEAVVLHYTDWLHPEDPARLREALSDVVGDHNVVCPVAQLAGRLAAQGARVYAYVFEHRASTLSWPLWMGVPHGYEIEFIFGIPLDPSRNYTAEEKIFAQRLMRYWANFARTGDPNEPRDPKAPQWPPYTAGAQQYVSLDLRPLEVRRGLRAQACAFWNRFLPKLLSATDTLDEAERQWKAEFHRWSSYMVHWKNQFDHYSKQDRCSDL
Procedure, shortened: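 SH-SY5Y cells; cpd 30 min 37 C; + DTNB/acetylthiocholine, 90 min 37 C; colorimetric thiocholine read; qHTS.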

[12] = molecular target: Thyrotropin-releasing hormone receptor (Homo sapiens) (UniProt P34981); assay: qHTS assay to identify small molecule antagonists of the thyrotropin-releasing hormone receptor (TRHR) signaling pathway (AID 1346877; active = well fitted inhibition curve with a large enough effect in the repeat runs, not every such curve was filed as active; note: series mostly up to about 51 µM)
Thyrotropin-releasing hormone receptor (Homo sapiens), sequence (P34981 whole entry, looked up): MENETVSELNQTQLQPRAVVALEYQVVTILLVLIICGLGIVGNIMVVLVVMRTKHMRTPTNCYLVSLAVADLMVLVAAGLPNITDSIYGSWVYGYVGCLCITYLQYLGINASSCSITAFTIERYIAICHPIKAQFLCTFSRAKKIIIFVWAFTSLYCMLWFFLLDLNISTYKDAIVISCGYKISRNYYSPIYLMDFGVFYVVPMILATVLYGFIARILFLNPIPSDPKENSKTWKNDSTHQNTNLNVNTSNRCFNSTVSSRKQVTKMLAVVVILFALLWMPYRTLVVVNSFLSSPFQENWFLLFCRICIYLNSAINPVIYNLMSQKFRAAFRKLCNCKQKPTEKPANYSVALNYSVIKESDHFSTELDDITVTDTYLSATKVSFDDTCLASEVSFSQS
Procedure, shortened: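 Human TRHR in HEK293 cells; inhibition of the intracellular calcium rise triggered by 1 nM TRH was followed by fluorescence over 3 min. Compounds were run at 15 concentrations, three replicates each.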

[13] = molecular target: Thyrotropin-releasing hormone receptor (Homo sapiens) (UniProt P34981); assay: qHTS assay to identify small molecule agonists of the thyrotropin-releasing hormone receptor (TRHR) signaling pathway (AID 1346891; calls by dose curve;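 note: HEK293 cells expressing TRHR with calcium dye readout; series mostly up to about 58 µM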)
Procedure, shortened: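 HEK293/TRHR cells, 1500 per well, 18 h 37 °C; Ca dye 2 h 37 °C; pin-tool compound addition (agonist mode); kinetic fluorescence 3 min, 1 s reads; 15 concentrations, triplicate.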

[14] = qHTS assay to identify small molecule antagonists of the TGF-beta/Smad signaling pathway - cell viability counter screen (AID 1346824); note: nearly all actives have a fitted effect of over 50% in size
Procedure, shortened: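 SBE-bla HEK 293T cells, incubated overnight, then compound plus 0.25 ng/mL TGF-beta1 (stock added) for 5 hr at 37 C. Viability was read in the same wells by CellTiter-Glo luminescence after 30 min at room temperature.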

[15] = Human pregnane X receptor (PXR) small molecule agonists, qHTS cell viability counter screen (AID 1346977); note: nearly all actives have a fitted effect of over 50% in size
Procedure, shortened: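 Fluorescence read-out (CellTiter-Fluor) of viability in PXR-Luc HepG2 cells, multiplexed with the luciferase agonist read. Compounds in DMSO added after 5hr plating; 24hr total exposure at 37C, 5% CO2.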

[16] = qHTS assay to identify small molecule agonists of the progesterone receptor (PR) signaling pathway - cell viability counter screen (AID 1346799; calls by dose curve; note: nearly all actives have a fitted effect of over 45% in size; note: potency is the fitted concentration of half-maximal effect)
Procedure, shortened: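 HEK293T PR-UAS-bla, 3,000 cells/well, 2% charcoal-stripped FBS; 6 h settle, compound 16 h at 37C/5% CO2; LiveBLAzer 2 h RT, then CellTiter-Glo 30 min RT, luminescence read.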

[17] = molecular target: Nuclear receptor subfamily 1 group I member 2 (Homo sapiens) (UniProt O75469); assay: CYP3A4 induction through human pregnane X receptor (PXR) by small molecules, qHTS assay (AID 1346984); note: nearly all actives have a fitted effect of over 40% in size
Procedure, shortened: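 Human PXR activation is tracked via CYP3A4 promoter-luciferase in DPX-2 (HepG2) cells. Compounds treat cells for 24hr at 37C, and luminescence is read after One-Glo.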

[18] = molecular target: Nuclear receptor subfamily 1 group I member 2 (Homo sapiens) (UniProt O75469); assay: Human pregnane X receptor (PXR) activation by small molecules, qHTS assay (AID 1346985); note: nearly all actives have a fitted effect of over 40% in size
Procedure, shortened: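 DPX-2 cells (HepG2 co-transfected with a PXR response element and a CYP3A4-promoter luciferase construct) were seeded at 2,000 per well, rested 5 hr at 37C, then exposed to DMSO-dissolved compounds for 24 hr. Activation was read as luciferase luminescence.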

[19] = molecular target: Nuclear receptor subfamily 1 group I member 2 (Rattus norvegicus) (UniProt Q9R1A7); assay: Rat pregnane X receptor (rPXR) activation by small molecules, qHTS assay (AID 1346983); details: rPXR luciferase reporter cells, One-Glo luminescence, 24 h; max activation: hits give high values; note: nearly all actives have a fitted effect of over 20% in size
Nuclear receptor subfamily 1 group I member 2 (Rattus norvegicus), sequence (Q9R1A7 whole entry, looked up): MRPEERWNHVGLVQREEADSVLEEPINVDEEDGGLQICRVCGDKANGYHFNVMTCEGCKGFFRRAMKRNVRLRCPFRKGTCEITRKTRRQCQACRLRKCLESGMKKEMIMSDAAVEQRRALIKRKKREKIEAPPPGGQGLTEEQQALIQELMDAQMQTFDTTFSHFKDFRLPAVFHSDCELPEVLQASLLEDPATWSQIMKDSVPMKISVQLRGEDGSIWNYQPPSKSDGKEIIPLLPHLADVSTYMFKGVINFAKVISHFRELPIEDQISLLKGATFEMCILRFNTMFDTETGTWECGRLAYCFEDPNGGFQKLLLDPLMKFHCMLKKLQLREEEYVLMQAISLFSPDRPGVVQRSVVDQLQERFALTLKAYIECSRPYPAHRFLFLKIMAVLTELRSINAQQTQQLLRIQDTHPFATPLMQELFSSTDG
Procedure, shortened: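 Cell-based rPXR activation assay: rPXR cells, 2,000 per well, rested 5hr at 37 C, then exposed to compounds in DMSO for 24 hr at 37 C. Luciferase activity read by One-Glo luminescence after 30 min at room temperature.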

[20] = molecular target: Progesterone receptor (Homo sapiens) (UniProt P06401); assay: qHTS assay to identify small molecule antagonists of the progesterone receptor (PR) signaling pathway (AID 1346795; active = well fitted inhibition curve with a large enough effect in the signal ratio in the repeat runs, not every such curve was filed as active; the % refers to the signal ratio; note: potency is the fitted concentration of half-maximal effect)
Procedure, shortened: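 Beta-lactamase reporter, HEK293T PR-UAS-bla line; 2% charcoal-stripped FBS; 6 hr pre-incubation, 37C/5% CO2. Compound + R5020 1 nM final, 16 hr. LiveBLAzer B/G FRET substrate, 2 hr RT; fluorescence intensity read.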

Compound	Potency [1]	Potency [2]	Potency [3]	Potency [4]	outcome [5]	Potency [6]	Potency [7]	Potency [8]	Potency [9]	Potency [10]	Potency [11]	Potency [12]	Potency [13]	Potency [14]	Potency [15]	Potency [16]	Potency [17]	Potency [18]	max activation [19]	Potency [20]
Cc1ccc(CCl)cc1	inactive	inactive	inactive	inactive	inactive	inactive	inactive	inactive	inactive	inactive	inactive	–	–	–	–	–	–	–	–	–
CN(C)c1ccc(N=Nc2ccccc2)cc1	48.6 µM (active)	inactive	inactive	inactive	inactive	inactive	30.7 µM (active)	inactive	48.6 µM (active)	7.7 µM (active)	inactive	inactive	inactive	–	–	–	–	–	–	–
[Cl][Sb]([Cl])[Cl]	54.5 µM (active)	inactive	inactive	inactive	inactive	inactive	54.5 µM (active)	inactive	–	27.3 µM (active)	inactive	inactive	inactive	inactive	inactive	–	–	–	–	–
CCCCCCCCCCCCCCC(Br)C(=O)O (stereo unspecified)	inactive	inactive	inactive	inactive	inactive	inactive	inactive	–	inactive	inactive	inactive	inactive	inactive	–	inactive	–	–	–	–	–
N#Cc1ccccc1Cl	inactive	inactive	inactive	inactive	inactive	inactive	inactive	inactive	inactive	inactive	inactive	inactive	inactive	–	–	inactive	–	–	–	–
Fc1ccc(Oc2ccnc3cc(Cl)cc(Cl)c23)cc1	inactive	inactive	inactive	inactive	inactive	inactive	–	inactive	inactive	27.3 µM (active)	inactive	–	–	inactive	–	–	–	–	–	–
O=C(O)C1C2CCC(O2)C1C(=O)O (stereo unspecified)	inactive	inactive	–	inactive	inactive	–	55.1 µM (active) and 44.5 µM (active)	inactive	inactive	inactive	inactive	inactive	inactive	inactive	–	–	–	–	–	–
ClC1=C(Cl)[C@]2(Cl)[C@H]3[C@H]([C@H]4C=C[C@H]3C4)[C@@]1(Cl)C2(Cl)Cl	inactive	inactive	–	inactive	inactive	inactive	–	inactive	inactive	–	inactive	inactive	inactive	inactive	inactive	–	–	–	–	–
CCCSP(=O)(OCC)SCCC	inactive	inactive	inactive	inactive	inactive	inactive	inactive	inactive	–	–	–	inactive	inactive	inactive	inactive	–	–	–	–	–
C[C@]12CC[C@@H]3c4ccc(OC(=O)N(CCCl)CCCl)cc4CC[C@H]3[C@@H]1CC[C@@H]2O	inactive	inactive	inactive	inactive	inactive	inactive	–	inactive	inactive	inactive	inactive	inactive	inactive	inactive	inactive	–	inactive	inactive	–	–
OC(Cc1ccccc1Cl)(Cn1cncn1)C1(Cl)CC1 (stereo unspecified)	inactive	inactive	–	inactive	inactive	inactive	–	–	inactive	34.4 µM (active)	inactive	–	–	inactive	–	–	–	–	–	–
CCCCOCN(C(=O)CCl)c1c(CC)cccc1CC	inactive	inactive	inactive	inactive	–	inactive	61.1 µM (active)	inactive	inactive	2.73 µM (active)	inactive	–	–	–	–	–	–	–	–	–
C[C@]12CC[C@H](O)C[C@H]1CC[C@@H]1[C@@H]2C[C@@H](O)[C@]2(C)[C@@H](C3=CC(=O)OC3)CC[C@]12O	inactive	inactive	1.72 µM (active)	–	–	inactive	inactive	inactive	–	2.17 µM (active)	inactive	inactive	inactive	–	–	1.54 µM (active)	–	–	–	–
C[C@@H]1O[C@@H](O[C@H]2C[C@@H](O)[C@]3(CO)[C@H]4[C@H](O)C[C@]5(C)[C@@H](C6=CC(=O)OC6)CC[C@]5(O)[C@@H]4CC[C@]3(O)C2)[C@H](O)[C@H](O)[C@H]1O	inactive	inactive	81.9 nM (active) and 150 nM (active)	–	–	inactive	inactive	–	inactive	inactive	inactive	inactive	inactive	–	–	116 nM (active) and 168 nM (active)	–	inactive	0.399% and -3.08%	–
CN(C)CCc1c[nH]c2cccc(O)c12	inactive	inactive	–	inactive	inactive	inactive	–	inactive	inactive	inactive	19.8 µM (active)	–	–	inactive	–	–	–	–	–	–
Nc1ccccc1C(=O)OC/C=C/c1ccccc1	inactive	–	inactive	inactive	inactive	inactive	–	inactive	inactive	21.7 µM (active)	inactive	inactive	inactive	inactive	inactive	inactive	–	–	–	27.4 µM (active)

From PubChem BioAssay (Tox21)
